# Results taken from PubChem BioAssay AID1159580 (chemical genetic matrix, 2015).
# Hit rate of the full screen: of about 5,500 compounds, about 2,000 (36%) were called active. Another 18% or so got no clear call; they are omitted. The list shows a part of the results. Values without a mark were called inactive. Rule as the data show it: active = normalized growth mostly below about 0.91 (no sharp cut-off); inconclusive = no clear call, values can overlap the other calls; inactive = mostly above about 0.92.
# Experiment: chemical genetic growth profiling, strain panel (AID 1159580);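 also: tested at 20 µM; growth read once vehicle control cultures reached saturation at 30 °C; 1 = growth at the plate median or of vehicle wells; lower values mean less growth of the strain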
# Settings: growth OD
structure (smiles),measurement,setting,value
CC1=NN(c2ccccc2)C(=O)C1,normalized growth,"S. cerevisiae deletion strains, locus YJR075W, strain HOC1, stronger effect = lower value",0.979
same,normalized growth,"S. cerevisiae deletion strains, locus YKL009W, strain mrt4, stronger effect = lower value",0.991
same,normalized growth,"S. cerevisiae deletion strains, locus YKL068W, stronger effect = lower value",0.98
same,normalized growth,"S. cerevisiae deletion strains, locus YKL085W, strain MDH1 (second series), stronger effect = lower value",0.963
same,normalized growth,"S. cerevisiae deletion strains, locus YKL085W, strain MDH1, stronger effect = lower value",0.963
same,normalized growth,"S. cerevisiae deletion strains, locus YKL160W, strain elf1, stronger effect = lower value",0.951
same,normalized growth,"S. cerevisiae deletion strains, locus YKL190W, strain CNB1, stronger effect = lower value",0.994
same,normalized growth,"S. cerevisiae deletion strains, locus YKR001C, strain vps1, stronger effect = lower value",0.961
same,normalized growth,"S. cerevisiae deletion strains, locus YKR026C, strain gcn3, stronger effect = lower value",0.994
same,normalized growth,"S. cerevisiae deletion strains, locus YKR091W, strain srl3, stronger effect = lower value",0.986
same,normalized growth,"S. cerevisiae deletion strains, locus YLL001W, strain dnm1, stronger effect = lower value",0.951
same,normalized growth,"S. cerevisiae deletion strains, locus YLL026W, stronger effect = lower value",0.984
same,normalized growth,"S. cerevisiae deletion strains, locus YLL041C, strain sdh2, stronger effect = lower value",0.99
same,normalized growth,"S. cerevisiae deletion strains, locus YLR027C, strain aat2, stronger effect = lower value",0.994
same,normalized growth,"S. cerevisiae deletion strains, locus YLR039C, strain RIC1, stronger effect = lower value",0.782
same,normalized growth,"S. cerevisiae deletion strains, locus YLR058C, strain SHM2, stronger effect = lower value",0.965
same,normalized growth,"S. cerevisiae deletion strains, locus YLR102C, strain apc9, stronger effect = lower value",1
same,normalized growth,"S. cerevisiae deletion strains, locus YLR221C, strain rsa3, stronger effect = lower value",0.961
same,normalized growth,"S. cerevisiae deletion strains, locus YLR258W, strain gsy2, stronger effect = lower value",0.957
same,normalized growth,"S. cerevisiae deletion strains, locus YLR262C, strain YPT6 (second series), stronger effect = lower value",0.915
same,normalized growth,"S. cerevisiae deletion strains, locus YLR262C, strain YPT6, stronger effect = lower value",0.725
same,normalized growth,"S. cerevisiae deletion strains, locus YLR268W, strain sec22, stronger effect = lower value",0.908
same,normalized growth,"S. cerevisiae deletion strains, locus YLR320W, strain mms22, stronger effect = lower value",0.962
same,normalized growth,"S. cerevisiae deletion strains, locus YLR330W, strain CHS5, stronger effect = lower value",0.988
same,normalized growth,"S. cerevisiae deletion strains, locus YLR342W, strain FKS1 (second series), stronger effect = lower value",0.832
same,normalized growth,"S. cerevisiae deletion strains, locus YLR342W, strain FKS1, stronger effect = lower value",0.987
same,normalized growth,"S. cerevisiae deletion strains, locus YLR357W, strain rsc2, stronger effect = lower value",1
same,normalized growth,"S. cerevisiae deletion strains, locus YLR370C, strain arc18, stronger effect = lower value",0.987
same,normalized growth,"S. cerevisiae deletion strains, locus YLR371W, strain rom2, stronger effect = lower value",0.913
same,normalized growth,"S. cerevisiae deletion strains, locus YLR384C, strain iki3, stronger effect = lower value",0.982
same,normalized growth,"S. cerevisiae deletion strains, locus YLR418C, strain cdc73, stronger effect = lower value",0.78 (active)
same,normalized growth,"S. cerevisiae deletion strains, locus YML016C, strain PPZ1, stronger effect = lower value",0.979
same,normalized growth,"S. cerevisiae deletion strains, locus YML032C, strain rad52, stronger effect = lower value",0.922
same,normalized growth,"S. cerevisiae deletion strains, locus YML120C, strain ndi1, stronger effect = lower value",0.974
same,normalized growth,"S. cerevisiae deletion strains, locus YML124C, strain tub3, stronger effect = lower value",0.984
same,normalized growth,"S. cerevisiae deletion strains, locus YMR058W, strain fet3, stronger effect = lower value",0.922
same,normalized growth,"S. cerevisiae deletion strains, locus YMR078C, strain ctf18, stronger effect = lower value",0.969
same,normalized growth,"S. cerevisiae deletion strains, locus YMR125W, strain sto1, stronger effect = lower value",0.998
same,normalized growth,"S. cerevisiae deletion strains, locus YMR129W, stronger effect = lower value",0.996
same,normalized growth,"S. cerevisiae deletion strains, locus YMR205C, strain PFK2, stronger effect = lower value",0.958
same,normalized growth,"S. cerevisiae deletion strains, locus YMR223W, strain ubp8, stronger effect = lower value",0.925
same,normalized growth,"S. cerevisiae deletion strains, locus YMR231W, strain pep5, stronger effect = lower value",0.984
same,normalized growth,"S. cerevisiae deletion strains, locus YMR263W, strain SAP30, stronger effect = lower value",0.97
same,normalized growth,"S. cerevisiae deletion strains, locus YMR307W, strain GAS1, stronger effect = lower value",0.7
same,normalized growth,"S. cerevisiae deletion strains, locus YNL067W, strain RPL9B, stronger effect = lower value",0.992
same,normalized growth,"S. cerevisiae deletion strains, locus YNL071W, strain lat1, stronger effect = lower value",0.922
same,normalized growth,"S. cerevisiae deletion strains, locus YNL128W, strain TEP1, stronger effect = lower value",0.969
same,normalized growth,"S. cerevisiae deletion strains, locus YNL209W, strain ssb2, stronger effect = lower value",0.993
same,normalized growth,"S. cerevisiae deletion strains, locus YNL233W, strain BNI4, stronger effect = lower value",0.993
same,normalized growth,"S. cerevisiae deletion strains, locus YNL248C, strain rpa49, stronger effect = lower value",0.973
same,normalized growth,"S. cerevisiae deletion strains, locus YNL250W, strain rad50, stronger effect = lower value",0.957
same,normalized growth,"S. cerevisiae deletion strains, locus YNL271C, strain bni1, stronger effect = lower value",0.925
same,normalized growth,"S. cerevisiae deletion strains, locus YNL298W, strain CLA4, stronger effect = lower value",0.951
same,normalized growth,"S. cerevisiae deletion strains, locus YNL307C, strain MCK1, stronger effect = lower value",0.796 (active)
same,normalized growth,"S. cerevisiae deletion strains, locus YNL322C, strain KRE1 (second series), stronger effect = lower value",0.977
same,normalized growth,"S. cerevisiae deletion strains, locus YNL322C, strain KRE1, stronger effect = lower value",0.985
same,normalized growth,"S. cerevisiae deletion strains, locus YNR049C, strain mso1, stronger effect = lower value",0.992
same,normalized growth,"S. cerevisiae deletion strains, locus YNR052C, strain pop2, stronger effect = lower value",0.942
same,normalized growth,"S. cerevisiae deletion strains, locus YOL006C, strain TOP1, stronger effect = lower value",0.997
same,normalized growth,"S. cerevisiae deletion strains, locus YOL012C, strain htz1",0.753
same,normalized growth,"S. cerevisiae deletion strains, locus YOL147C, strain pex11, stronger effect = lower value",0.979
same,normalized growth,"S. cerevisiae deletion strains, locus YOR001W, strain rrp6, stronger effect = lower value",0.972
same,normalized growth,"S. cerevisiae deletion strains, locus YOR061W, strain CKA2, stronger effect = lower value",0.98
same,normalized growth,"S. cerevisiae deletion strains, locus YOR069W, strain VPS5, stronger effect = lower value",0.982
same,normalized growth,"S. cerevisiae deletion strains, locus YOR070C, strain gyp1, stronger effect = lower value",0.995
same,normalized growth,"S. cerevisiae deletion strains, locus YOR080W, strain dia2, stronger effect = lower value",0.97
same,normalized growth,"S. cerevisiae deletion strains, locus YOR083W, strain WHI5, stronger effect = lower value",0.939
same,normalized growth,"S. cerevisiae deletion strains, locus YOR106W, strain vam3, stronger effect = lower value",0.959
same,normalized growth,"S. cerevisiae deletion strains, locus YOR136W, strain idh2, stronger effect = lower value",0.966
same,normalized growth,"S. cerevisiae deletion strains, locus YOR144C, strain elg1, stronger effect = lower value",0.988
same,normalized growth,"S. cerevisiae deletion strains, locus YOR184W, strain ser1, stronger effect = lower value",0.927
same,normalized growth,"S. cerevisiae deletion strains, locus YOR265W, strain rbl2, stronger effect = lower value",0.988
same,normalized growth,"S. cerevisiae deletion strains, locus YOR270C, strain vph1, stronger effect = lower value",1.03
same,normalized growth,"S. cerevisiae deletion strains, locus YOR290C, strain snf2, stronger effect = lower value",0.938
same,normalized growth,"S. cerevisiae deletion strains, locus YOR316C, strain cot1, stronger effect = lower value",0.984
same,normalized growth,"S. cerevisiae deletion strains, locus YPL051W, strain arl3, stronger effect = lower value",0.954
same,normalized growth,"S. cerevisiae deletion strains, locus YPL078C, strain atp4, stronger effect = lower value",0.971
same,normalized growth,"S. cerevisiae deletion strains, locus YPL106C, strain sse1, stronger effect = lower value",1.01
same,normalized growth,"S. cerevisiae deletion strains, locus YPL240C, strain hsp82, stronger effect = lower value",0.987
same,normalized growth,"S. cerevisiae deletion strains, locus YPL241C, strain CIN2, stronger effect = lower value",0.986
same,normalized growth,"S. cerevisiae deletion strains, locus YPR119W, strain clb2, stronger effect = lower value",0.987
same,normalized growth,"S. cerevisiae deletion strains, locus YPR141C, strain kar3, stronger effect = lower value",0.947
same,normalized growth,"S. cerevisiae deletion strains, locus YPR163C, strain tif3, stronger effect = lower value",0.968
same,normalized growth,"S. cerevisiae deletion strains, locus YPR167C, strain met16, stronger effect = lower value",0.969
same,normalized growth,"S. cerevisiae deletion strains, strain wtn01, stronger effect = lower value",0.928
same,normalized growth,"S. cerevisiae strains, strain wild type, stronger effect = lower value",0.98
